Assay results: the supplement of paper PMC10849652
Targets with a hit are over-represented here; the source holds about 7,900 in all. About 0.6% of all pairs of compound and target were hits.

Columns and labels:
Test in all cases: log2 fold change, soluble protein after heating vs DMSO (PISA); higher = thermal stabilisation; K562 cells, 10 uM, 30 min; active = over 0.2 and 3.5 SD of the protein, either way, in both replicates (recomputed)
[1] = compound: CC1=C(SC2=C1C(=N[C@H](C3=NN=C(N32)C)CC(=O)N)C4=CC=C(C=C4)Cl)C
Method in brief: (§1)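 For each measurement, 10 μM compound was applied for 30 min to K562 cells at 2×10^6 cells/mL. Aliquots were heated for 3 min across 48°C-58°C, pooled, and extracted in PBS with 0.5% NP-40 at 4°C; the supernatant after 21,000xg for 90 min was soluble protein. This was quantified by TMTpro 16plex LC-MS/MS with channel sums equalised, and thermal stability was reported relative to control samples from duplicates, on a log2 fold-change scale.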

[2] = compound: c1ccc([C@@H]2C[C@H]2NC2CCNCC2)cc1
Method in brief: as §1

[3] = compound: C1=CC=C(C=C1)[C@H](COC2=CC3=C(C=C2)NC(=O)N3)NC(=O)C4=CC=CN(C4=O)CC5=CC(=C(C=C5)F)F
Method in brief: as §1

[4] = compound: CC1=C2C(=CC=C1)N=C(N(C2=O)C3=CC=CC=C3C)CN4C=NC5=C(N=CN=C54)N
Method in brief: as §1

[5] = compound: Cc1sc2c(c1C)C(c1ccc(Cl)cc1)=N[C@@H](CC(=O)OC(C)(C)C)c1nnc(C)n1-2
Method in brief: as §1

Measured: log2 fold change

NOLC1 isoform 3 (UniProt Q14978)
inactive: [1] 0.007 | [2] -0.021

MRPS12 (UniProt O15235)
inactive: [3] 0.019 | [1] -0.121 | [4] -0.176 | [5] 0.093 | [2] 0.061

NDUFA7 (UniProt M0R0N0)
inactive: [3] -0.091 | [4] 0.23

MLH1 (UniProt P40692)
UniProt P40692, sequence (P40692 whole entry, looked up): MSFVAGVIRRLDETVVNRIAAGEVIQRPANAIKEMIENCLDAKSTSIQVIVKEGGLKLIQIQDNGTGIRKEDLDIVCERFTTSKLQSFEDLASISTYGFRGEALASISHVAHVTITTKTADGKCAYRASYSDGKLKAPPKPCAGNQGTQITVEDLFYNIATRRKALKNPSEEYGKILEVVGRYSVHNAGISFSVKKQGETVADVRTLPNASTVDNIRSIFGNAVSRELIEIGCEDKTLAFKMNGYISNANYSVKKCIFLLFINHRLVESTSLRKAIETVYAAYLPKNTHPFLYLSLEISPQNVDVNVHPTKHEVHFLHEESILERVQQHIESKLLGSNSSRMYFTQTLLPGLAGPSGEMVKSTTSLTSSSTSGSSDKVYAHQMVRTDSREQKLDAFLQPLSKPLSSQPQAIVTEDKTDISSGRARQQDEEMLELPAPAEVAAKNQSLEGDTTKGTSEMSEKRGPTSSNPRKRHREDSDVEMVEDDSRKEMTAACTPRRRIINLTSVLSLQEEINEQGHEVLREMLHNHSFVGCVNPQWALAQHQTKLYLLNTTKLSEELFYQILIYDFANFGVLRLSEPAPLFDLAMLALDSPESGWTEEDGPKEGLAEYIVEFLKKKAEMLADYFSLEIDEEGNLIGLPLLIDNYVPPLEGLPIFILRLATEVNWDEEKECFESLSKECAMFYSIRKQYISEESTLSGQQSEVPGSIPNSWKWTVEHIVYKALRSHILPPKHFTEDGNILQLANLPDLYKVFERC
inactive: [3] 0.192 | [1] 0.007 | [5] -0.109 | [2] -0.065

NUDT6 (UniProt P53370)
UniProt P53370, sequence (P53370 whole entry, looked up): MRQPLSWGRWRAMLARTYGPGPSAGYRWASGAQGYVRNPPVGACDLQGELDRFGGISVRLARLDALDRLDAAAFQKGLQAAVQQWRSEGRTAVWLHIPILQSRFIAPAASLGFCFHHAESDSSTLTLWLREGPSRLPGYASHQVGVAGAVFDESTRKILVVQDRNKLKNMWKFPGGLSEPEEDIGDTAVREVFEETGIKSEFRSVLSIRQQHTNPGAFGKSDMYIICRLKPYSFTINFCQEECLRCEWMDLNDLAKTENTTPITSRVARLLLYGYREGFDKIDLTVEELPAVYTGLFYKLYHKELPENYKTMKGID
inactive: [1] 0.073 | [4] 0.34 | [5] -0.023 | [2] -0.212

NA, A0A2R8Y3M9
inactive: [3] -0.093 | [1] -0.069 | [2] 0.161

MNAT1 (UniProt P51948)
UniProt P51948, sequence (P51948 whole entry, looked up): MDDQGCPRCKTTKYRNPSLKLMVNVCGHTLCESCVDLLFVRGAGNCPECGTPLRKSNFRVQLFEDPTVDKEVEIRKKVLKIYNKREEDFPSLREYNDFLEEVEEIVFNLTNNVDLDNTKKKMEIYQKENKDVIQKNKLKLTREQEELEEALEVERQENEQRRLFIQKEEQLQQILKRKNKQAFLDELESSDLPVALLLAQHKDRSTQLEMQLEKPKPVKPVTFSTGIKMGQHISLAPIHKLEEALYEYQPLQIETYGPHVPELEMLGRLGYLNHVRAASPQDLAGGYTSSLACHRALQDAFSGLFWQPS
inactive: [3] 0.011 | [1] 0.088 | [4] 0.005 | [5] 0.033 | [2] 0.068

NUDT7 (UniProt P0C024)
inactive: [3] -0.077 | [5] -0.047

NCK1 (UniProt P16333)
inactive: [3] -0.077 | [1] 0.025 | [4] 0.168 | [5] 0.044 | [2] -0.085

MPHOSPH8 isoform 2 (UniProt Q99549)
UniProt Q99549, sequence (Q99549 whole entry, looked up): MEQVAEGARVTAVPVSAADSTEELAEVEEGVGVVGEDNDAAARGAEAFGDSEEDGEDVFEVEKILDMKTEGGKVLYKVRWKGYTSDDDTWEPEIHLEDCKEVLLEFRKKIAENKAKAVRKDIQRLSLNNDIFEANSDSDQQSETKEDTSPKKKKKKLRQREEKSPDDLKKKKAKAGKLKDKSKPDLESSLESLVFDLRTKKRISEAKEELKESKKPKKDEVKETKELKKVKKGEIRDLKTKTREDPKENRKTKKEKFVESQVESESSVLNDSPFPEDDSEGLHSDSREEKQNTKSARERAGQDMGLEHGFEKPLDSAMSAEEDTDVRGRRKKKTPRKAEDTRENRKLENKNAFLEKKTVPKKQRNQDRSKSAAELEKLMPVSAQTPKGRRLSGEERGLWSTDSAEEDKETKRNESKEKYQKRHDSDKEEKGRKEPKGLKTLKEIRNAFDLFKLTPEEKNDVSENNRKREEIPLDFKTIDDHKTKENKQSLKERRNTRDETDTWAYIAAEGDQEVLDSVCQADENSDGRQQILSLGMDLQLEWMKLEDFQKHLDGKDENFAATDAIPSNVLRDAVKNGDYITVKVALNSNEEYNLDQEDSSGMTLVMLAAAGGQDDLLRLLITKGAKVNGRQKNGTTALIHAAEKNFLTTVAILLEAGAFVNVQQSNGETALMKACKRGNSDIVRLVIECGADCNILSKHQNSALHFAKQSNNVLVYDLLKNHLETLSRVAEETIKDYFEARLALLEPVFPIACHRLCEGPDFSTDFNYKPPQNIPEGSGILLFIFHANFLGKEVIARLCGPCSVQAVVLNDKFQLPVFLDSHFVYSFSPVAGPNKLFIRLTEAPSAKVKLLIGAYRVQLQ
inactive: [1] -0.064 | [4] -0.009 | [5] 0.089 | [2] 0.061

NEK3 (UniProt P51956)
inactive: [1] 0.204 | [4] 0.053 | [5] -0.032 | [2] -0.094

NCBP2AS2 (UniProt Q69YL0)
UniProt Q69YL0, sequence (Q69YL0 whole entry, looked up): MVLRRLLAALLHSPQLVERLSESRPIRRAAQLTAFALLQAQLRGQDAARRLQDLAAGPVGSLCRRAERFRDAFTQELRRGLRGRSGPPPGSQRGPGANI
inactive: [3] 0.02 | [1] 0.019 | [4] 0.048 | [5] -0.038 | [2] -0.003

NDFIP1 (UniProt Q9BT67)
UniProt Q9BT67, sequence (Q9BT67 whole entry, looked up): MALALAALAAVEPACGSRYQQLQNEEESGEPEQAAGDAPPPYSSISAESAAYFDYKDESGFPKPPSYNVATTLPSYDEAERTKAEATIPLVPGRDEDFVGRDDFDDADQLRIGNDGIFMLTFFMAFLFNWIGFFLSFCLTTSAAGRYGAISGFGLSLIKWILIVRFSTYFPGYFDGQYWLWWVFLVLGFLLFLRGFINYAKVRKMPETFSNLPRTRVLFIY
inactive: [3] 0.035 | [1] -0.162 | [4] -0.076 | [5] -0.111 | [2] 0.052

NUMBL (UniProt Q9Y6R0)
inactive: [3] -0.058 | [1] -0.084 | [4] 0.009 | [2] -0.009

OPHN1 (UniProt O60890)
inactive: [3] -0.209 | [1] 0.033 | [5] 0.008 | [2] 0.07

NELFCD (UniProt Q8IXH7)
UniProt Q8IXH7, sequence (Q8IXH7 whole entry, looked up): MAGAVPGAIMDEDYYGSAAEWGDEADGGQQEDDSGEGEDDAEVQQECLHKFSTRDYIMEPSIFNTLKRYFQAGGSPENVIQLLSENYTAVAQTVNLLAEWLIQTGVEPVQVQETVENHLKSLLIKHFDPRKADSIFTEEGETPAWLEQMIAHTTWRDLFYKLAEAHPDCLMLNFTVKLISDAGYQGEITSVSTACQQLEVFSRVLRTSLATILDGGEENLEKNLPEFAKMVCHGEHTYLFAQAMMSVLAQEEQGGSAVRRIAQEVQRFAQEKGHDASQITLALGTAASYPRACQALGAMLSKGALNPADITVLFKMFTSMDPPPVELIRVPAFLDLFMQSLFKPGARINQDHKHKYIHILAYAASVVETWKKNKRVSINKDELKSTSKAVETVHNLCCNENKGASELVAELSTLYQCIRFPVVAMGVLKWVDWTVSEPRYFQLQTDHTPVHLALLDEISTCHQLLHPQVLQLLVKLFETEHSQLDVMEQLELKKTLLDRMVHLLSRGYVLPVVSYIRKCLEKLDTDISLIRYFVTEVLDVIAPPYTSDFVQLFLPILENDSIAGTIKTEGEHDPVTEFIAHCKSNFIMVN
inactive: [3] -0.022 | [1] 0.155 | [4] 0.214 | [2] 0.034

MITF (UniProt O75030)
inactive: [4] -0.059

MOB2 isoform 3 (UniProt Q70IA6)
UniProt Q70IA6, sequence (Q70IA6 whole entry, looked up): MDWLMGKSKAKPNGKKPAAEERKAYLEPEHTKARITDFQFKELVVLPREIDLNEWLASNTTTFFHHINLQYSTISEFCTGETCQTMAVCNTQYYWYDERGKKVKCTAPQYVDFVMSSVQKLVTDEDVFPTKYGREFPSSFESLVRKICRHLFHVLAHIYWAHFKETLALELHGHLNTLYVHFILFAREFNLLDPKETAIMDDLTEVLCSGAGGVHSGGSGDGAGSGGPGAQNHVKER
inactive: [3] -0.015 | [1] 0.129 | [5] 0.067 | [2] -0.096

NPM3 (UniProt O75607)
UniProt O75607, sequence (O75607 whole entry, looked up): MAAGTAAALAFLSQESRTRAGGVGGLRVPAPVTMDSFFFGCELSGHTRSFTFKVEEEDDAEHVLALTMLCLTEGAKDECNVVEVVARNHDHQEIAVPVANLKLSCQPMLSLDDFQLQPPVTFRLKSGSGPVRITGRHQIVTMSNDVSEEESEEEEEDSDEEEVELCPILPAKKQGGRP
inactive: [3] 0.066 | [1] -0.08 | [4] -0.087 | [5] 0.107 | [2] -0.019

NCKAP1 isoform 2 (UniProt Q9Y2A7)
inactive: [3] -0.037 | [1] 0.035 | [4] 0.003 | [5] 0.007 | [2] -0.004

NAGPA (UniProt Q9UK23)
UniProt Q9UK23, sequence (Q9UK23 whole entry, looked up): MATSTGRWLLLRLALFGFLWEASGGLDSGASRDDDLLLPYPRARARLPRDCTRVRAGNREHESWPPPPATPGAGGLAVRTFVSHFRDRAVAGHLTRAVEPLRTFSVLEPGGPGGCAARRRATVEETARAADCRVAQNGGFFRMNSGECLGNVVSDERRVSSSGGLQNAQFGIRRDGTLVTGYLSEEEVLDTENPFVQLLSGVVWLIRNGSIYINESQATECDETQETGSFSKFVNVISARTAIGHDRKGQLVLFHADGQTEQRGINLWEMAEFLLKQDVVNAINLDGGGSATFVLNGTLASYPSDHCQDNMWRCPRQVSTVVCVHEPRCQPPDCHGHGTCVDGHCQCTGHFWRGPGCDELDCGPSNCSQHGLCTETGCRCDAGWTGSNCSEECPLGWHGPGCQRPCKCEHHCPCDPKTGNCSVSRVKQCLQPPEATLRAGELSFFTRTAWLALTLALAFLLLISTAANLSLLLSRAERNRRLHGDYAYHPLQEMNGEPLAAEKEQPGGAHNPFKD
inactive: [3] 0.179 | [1] -0.048 | [5] -0.004 | [2] 0.061

OXR1 isoform 2 (UniProt Q8N573)
inactive: [1] 0.126 | [4] 0.025 | [5] -0.035 | [2] -0.101

NACC1 (UniProt Q96RE7)
inactive: [3] -0.029 | [1] 0.039 | [4] 0.092 | [5] -0.037 | [2] -0.015

NA, A0A1W2PSA9
inactive: [1] -0.046 | [5] 0.006 | [2] 0.104

MRPS15 (UniProt P82914)
inactive: [3] -0.035 | [1] 0.077 | [4] -0.056 | [5] 0.066 | [2] -0.097

OSBP (UniProt P22059)
UniProt P22059, sequence (P22059 whole entry, looked up): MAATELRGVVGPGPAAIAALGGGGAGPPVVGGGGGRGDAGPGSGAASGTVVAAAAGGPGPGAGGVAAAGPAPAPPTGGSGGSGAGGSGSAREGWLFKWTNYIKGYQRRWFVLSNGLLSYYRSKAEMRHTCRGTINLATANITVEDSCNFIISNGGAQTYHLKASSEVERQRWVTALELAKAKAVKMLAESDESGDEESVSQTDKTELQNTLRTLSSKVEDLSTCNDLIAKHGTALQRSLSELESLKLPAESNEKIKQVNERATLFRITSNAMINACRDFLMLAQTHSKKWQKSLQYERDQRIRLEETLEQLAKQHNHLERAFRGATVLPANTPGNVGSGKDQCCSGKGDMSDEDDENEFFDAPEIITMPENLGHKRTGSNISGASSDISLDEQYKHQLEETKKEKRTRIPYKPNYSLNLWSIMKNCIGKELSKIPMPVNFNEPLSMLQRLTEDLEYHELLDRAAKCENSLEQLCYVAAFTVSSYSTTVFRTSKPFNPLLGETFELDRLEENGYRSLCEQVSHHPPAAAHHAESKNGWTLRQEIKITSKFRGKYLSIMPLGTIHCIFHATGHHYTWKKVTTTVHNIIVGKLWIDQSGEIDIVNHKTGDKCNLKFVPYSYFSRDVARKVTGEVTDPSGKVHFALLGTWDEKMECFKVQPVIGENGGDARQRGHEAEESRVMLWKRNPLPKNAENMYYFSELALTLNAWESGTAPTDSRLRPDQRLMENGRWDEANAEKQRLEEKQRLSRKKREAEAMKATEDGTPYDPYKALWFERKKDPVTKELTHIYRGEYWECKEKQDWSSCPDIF
inactive: [3] 0.015 | [1] 0.084 | [4] 0.076 | [5] -0.002 | [2] 0.031

MRPS17 (UniProt Q9Y2R5)
inactive: [3] -0.031 | [1] -0.044 | [4] -0.011 | [5] 0.06 | [2] -0.064

OSBPL2 (UniProt Q9H1P3)
inactive: [1] -0.583 | [2] -0.09

NECTIN2 isoform 2 (UniProt Q92692)
inactive: [3] 0.179 | [4] -0.03

NAP1L1 (UniProt B7Z9C2)
inactive: [3] 0.003 | [4] 0.134
